Measured values published in PubChem BioAssay (EPA / NIEHS).
The source made the active and inactive calls. How the source made its calls: active means hit-call score of the fitted dose curve at least 0.9, where 1 is the maximum; inactive means score below 0.9.

Columns and labels:
[1] = read-out: Transforming growth factor beta 1 (TGFb1), TGFB1 (gene 7040); test: BSK_KF3CT_TGFb1: BioMAP Diversity Plus: KF3CT Assay for Transforming growth factor beta 1 (TGFb1) Biomarker Activity (AID 2283072); details: primary human keratinocytes with fibroblasts; actives raise or lower the signal
In short: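 TGF-b1 ELISA on a 24 h dosed co-culture of human keratinocytes and foreskin fibroblasts; cytotoxicity tracked in parallel cultures by SRB staining.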

[2] = read-out: C-C motif chemokine 2 (Homo sapiens) (UniProt P13500); test: BSK_KF3CT_MCP1: BioMAP Diversity Plus: KF3CT Assay for Monocyte Chemoattractant Protein 1 (MCP1/CCL2) Biomarker Activity (AID 2283073); details: primary human keratinocytes with fibroblasts; actives raise or lower the signal
In short: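 KF3CT skin co-culture (keratinocytes/foreskin fibroblasts), 24 h post-dose; MCP-1 by ELISA; gain/loss of signal fit bidirectionally vs DMSO baseline.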

[3] = read-out: Matrix Metallopeptidase 9 (MMP9), MMP9 (gene 4318); test: BSK_KF3CT_MMP9: BioMAP Diversity Plus: KF3CT Assay for Matrix Metallopeptidase 9 (MMP9) Biomarker Activity (AID 2283074); details: primary human keratinocytes with fibroblasts; actives raise or lower the signal;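 on AC50: MMP9 protein level quantified by ELISA in the co-culture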
In short: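 MMP-9 quantified by ELISA after 24 h chemical treatment of primary human skin keratinocyte/fibroblast co-cultures; gain or loss fitted against DMSO, with parallel SRB staining (0.1% SRB, 560 nm) for overt cytotoxicity.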

[4] = read-out: urokinase plasminogen activator (uPA), PLAU (gene 5328); test: BSK_KF3CT_uPA: BioMAP Diversity Plus: KF3CT Assay for urokinase plasminogen activator (uPA) Biomarker Activity (AID 2283075); details: primary human keratinocytes with fibroblasts; actives raise or lower the signal
In short: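 ELISA read-out of uPA 24 h after dosing human skin keratinocytes co-cultured with foreskin fibroblasts. Signal change fitted both ways relative to DMSO; sulforhodamine B on parallel cultures marks overt cytotoxicity.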

[5] = read-out: E-selectin (Homo sapiens) (UniProt P16581); test: BSK_LPS_Eselectin: BioMAP Diversity Plus: LPS Assay for Eselectin Biomarker Activity (AID 2283077); details: primary human HUVEC with PBMC; actives raise or lower the signal
In short: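 ELISA readout of E-selectin, 24 h post-dose, HUVEC + PBMC co-culture (LPS system). Gain or loss of signal vs DMSO baseline, bidirectional fit.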

[6] = read-out: Interleukin-8 (IL8), CXCL8 (gene 3576); test: BSK_LPS_IL8: BioMAP Diversity Plus: LPS Assay for Interleukin-8 (IL8) Biomarker Activity (AID 2283078); details: primary human HUVEC with PBMC; actives raise or lower the signal
In short: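 HUVEC + PBMC co-culture, LPS-activated; test chemicals dosed, IL-8 read by ELISA at 24 h. Bidirectional curve fit vs DMSO baseline (gain or loss of signal).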

[7] = BSK_LPS_SRB: Viability Assessment in the BioMAP Diversity Plus: LPS Assay (AID 2283079); details: primary human HUVEC with PBMC;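 further: total protein by sulforhodamine B absorbance as a cytotoxicity measure; measured one day after compound addition; fitted in both directions against DMSO so loss or gain of signal counts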
In short: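 HUVEC + PBMC co-culture, LPS-stimulated; compound 24 h. 10% TCA fix, 0.1% SRB stain, A560. Bidirectional fit vs DMSO.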

[8] = read-out: Interleukin-1 alpha (IL1a), IL1A (gene 3552); test: BSK_LPS_IL1a: BioMAP Diversity Plus: LPS Assay for Interleukin-1 alpha (IL1a) Biomarker Activity (AID 2283080); details: primary human HUVEC with PBMC; actives raise or lower the signal
In short: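 HUVEC/PBMC co-culture, LPS system; 24 h after dosing; IL-1a by ELISA; gain or loss of signal fitted bidirectionally vs DMSO baseline.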

[9] = read-out: Monocyte Chemoattractant Protein-1 (MCP1), CCL2 (gene 6347); test: BSK_LPS_MCP1: BioMAP Diversity Plus: LPS Assay for Monocyte Chemoattractant Protein-1 (MCP1) Biomarker Activity (AID 2283081); details: primary human HUVEC with PBMC; actives raise or lower the signal
In short: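 ELISA read-out of MCP-1 after 24 h chemical dosing of a human umbilical vein endothelial cell/peripheral blood mononuclear cell co-culture stimulated with LPS. Gain or loss of signal fitted relative to DMSO controls.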

CD40, CD40 (gene 958) = test: BSK_LPS_CD40: BioMAP Diversity Plus: LPS Assay for CD40 Biomarker Activity (AID 2283076); details: primary human HUVEC with PBMC; actives raise or lower the signal
In short: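 ELISA readout of CD40 in HUVEC/PBMC co-culture (BSK_LPS system), 24 h post-dosing; bidirectional curve fit, DMSO baseline; parallel SRB total-protein staining for cytotoxicity.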

Sequence of E-selectin (Homo sapiens) (P16581 whole entry, looked up): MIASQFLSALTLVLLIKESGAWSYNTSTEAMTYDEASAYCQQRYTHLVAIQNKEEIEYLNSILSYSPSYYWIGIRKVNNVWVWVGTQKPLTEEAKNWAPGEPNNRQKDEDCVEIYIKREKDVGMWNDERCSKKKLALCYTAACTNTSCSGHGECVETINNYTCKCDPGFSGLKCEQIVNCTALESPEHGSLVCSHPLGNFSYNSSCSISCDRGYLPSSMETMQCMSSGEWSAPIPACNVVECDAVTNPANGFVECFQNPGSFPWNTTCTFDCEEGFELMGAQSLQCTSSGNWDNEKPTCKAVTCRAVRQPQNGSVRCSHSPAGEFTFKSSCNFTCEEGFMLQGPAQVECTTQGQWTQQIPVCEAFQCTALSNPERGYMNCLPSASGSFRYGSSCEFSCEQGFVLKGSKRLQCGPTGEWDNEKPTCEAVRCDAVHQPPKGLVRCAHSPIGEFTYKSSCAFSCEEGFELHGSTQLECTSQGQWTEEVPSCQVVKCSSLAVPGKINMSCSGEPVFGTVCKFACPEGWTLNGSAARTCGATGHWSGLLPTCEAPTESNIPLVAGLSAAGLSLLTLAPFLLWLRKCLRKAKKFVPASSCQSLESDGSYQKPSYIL

## CC(=O)S[C@@H]1CC2=CC(=O)CC[C@]2(C)[C@H]2CC[C@@]3(C)[C@@H](CC[C@@]34CCC(=O)O4)[C@H]12
[1]
  outcome: inactive
[2]
  outcome: inactive
[3]
  outcome: inactive
[4]
  outcome: inactive
[5]
  AC50: 22.5 µM (active)
[6]
  AC50: 15.9 µM (active)
[7]
  AC50: 20.9 µM (active)
[8]
  AC50: 12.4 µM (active)

## CCN(Cc1c(F)cccc1Cl)c1c([N+](=O)[O-])cc(C(F)(F)F)cc1[N+](=O)[O-]
[1]
  outcome: inactive
[2]
  outcome: inactive
[3]
  outcome: inactive
[4]
  outcome: inactive
[5]
  outcome: inactive
[6]
  AC50: 13.6 µM (active)
[7]
  AC50: 14.1 µM (active)

## COC(=O)c1ccc(CNS(C)(=O)=O)cc1S(=O)(=O)NC(=O)Nc1nc(OC)cc(OC)n1
[1]
  outcome: inactive
[2]
  outcome: inactive
[3]
  outcome: inactive
[4]
  outcome: inactive
[5]
  outcome: inactive
[6]
  outcome: inactive
[7]
  outcome: inactive
[9]
  outcome: inactive

## S=C([S-])NCCNC(=S)[S-].[Mn+2]
[1]
  outcome: inactive
[2]
  outcome: inactive
[3]
  AC50: 36.6 µM (active)
[4]
  outcome: inactive
[5]
  AC50: 7.58 µM (active)
[6]
  outcome: inactive
[7]
  outcome: inactive
[8]
  outcome: inactive
[9]
  outcome: inactive

## C[C@]12CC[C@@H]3c4ccc(O)cc4C[C@@H](CCCCCCCCCS(=O)CCCC(F)(F)C(F)(F)F)[C@H]3[C@@H]1CC[C@@H]2O (stereo partly specified)
[1]
  outcome: inactive
[2]
  outcome: inactive
[3]
  outcome: inactive
[4]
  outcome: inactive
[5]
  outcome: inactive
[6]
  outcome: inactive
[7]
  outcome: inactive
[9]
  outcome: inactive

## CC(=O)[C@H]1CC[C@H]2[C@@H]3CCC4=CC(=O)CC[C@]4(C)[C@H]3CC[C@]12C
[2]
  outcome: inactive
[3]
  outcome: inactive
[4]
  outcome: inactive
CD40, CD40 (gene 958)
  AC50: 20 µM (active)
[5]
  AC50: 25.3 µM (active)
[6]
  AC50: 20 µM (active)
[7]
  AC50: 8 µM (active)

## CCCCOC(=O)[C@@H](C)Oc1ccc(Oc2ccc(C(F)(F)F)cn2)cc1
[1]
  outcome: inactive
[2]
  outcome: inactive
[3]
  outcome: inactive
[4]
  outcome: inactive
[5]
  outcome: inactive
[6]
  outcome: inactive
[7]
  outcome: inactive
[9]
  outcome: inactive

## CCNc1nc(N)nc(Cl)n1
[1]
  outcome: inactive
[2]
  outcome: inactive
[3]
  outcome: inactive
[4]
  outcome: inactive
[5]
  outcome: inactive
[6]
  outcome: inactive
[7]
  outcome: inactive
[8]
  outcome: inactive

## CCCCOC(=O)C(C)Oc1ccc(Oc2ccc(C(F)(F)F)cn2)cc1 (stereo unspecified)
[1]
  outcome: inactive
[2]
  outcome: inactive
[3]
  outcome: inactive
[4]
  outcome: inactive
[5]
  outcome: inactive
[6]
  outcome: inactive
[7]
  outcome: inactive
[9]
  outcome: inactive

## CCCCC(CC)CN1C(=O)C2C3C=CC(C3)C2C1=O (stereo unspecified)
[1]
  outcome: inactive
[2]
  outcome: inactive
[3]
  outcome: inactive
[4]
  outcome: inactive
[5]
  outcome: inactive
[6]
  outcome: inactive
[7]
  AC50: 3.97 µM (active)

## N[C@@H](Cc1cc(I)c(Oc2ccc(O)c(I)c2)c(I)c1)C(=O)O
[1]
  outcome: inactive
[2]
  outcome: inactive
[3]
  outcome: inactive
[4]
  outcome: inactive
[5]
  AC50: 13.6 µM (active)
[6]
  outcome: inactive
[7]
  outcome: inactive
[9]
  outcome: inactive

## Cc1nn(C)c(Oc2ccccc2)c1C=NOCc1ccc(C(=O)OC(C)(C)C)cc1
[1]
  outcome: inactive
[2]
  AC50: 12.7 µM (active)
[3]
  AC50: 11.8 µM (active)
[4]
  outcome: inactive
[5]
  outcome: inactive
[6]
  AC50: 8.08 µM (active)
[7]
  AC50: 12.6 µM (active)
[8]
  AC50: 13.2 µM (active)

## COC(=O)c1ccccc1S(=O)(=O)NC(=O)Nc1nc(OC(F)F)cc(OC(F)F)n1
[1]
  outcome: inactive
[2]
  outcome: inactive
[3]
  outcome: inactive
[4]
  outcome: inactive
[5]
  outcome: inactive
[6]
  outcome: inactive
[7]
  outcome: inactive
[9]
  outcome: inactive

## CCC(C)OC(=O)N1CCCCC1CCO (stereo unspecified)
[1]
  outcome: inactive
[2]
  outcome: inactive
[3]
  outcome: inactive
[4]
  outcome: inactive
[5]
  outcome: inactive
[6]
  outcome: inactive
[7]
  outcome: inactive
[8]
  outcome: inactive

## COC(=O)c1ccc(I)cc1S(=O)(=O)NC(=O)Nc1nc(C)nc(OC)n1
[1]
  outcome: inactive
[2]
  outcome: inactive
[3]
  outcome: inactive
[4]
  outcome: inactive
[5]
  outcome: inactive
[6]
  outcome: inactive
[7]
  outcome: inactive
[8]
  outcome: inactive
[9]
  outcome: inactive

## CC(C)CCCCCCc1ccc(O)cc1
[1]
  AC50: 5.58 µM (active)
[2]
  AC50: 8.65 µM (active)
[3]
  AC50: 9.76 µM (active)
[4]
  AC50: 9.65 µM (active)
[5]
  AC50: 12.1 µM (active)
[7]
  AC50: 13.8 µM (active)

## Oc1ccc(C(c2ccc(O)cc2)C(Cl)(Cl)Cl)cc1
[1]
  outcome: inactive
[2]
  AC50: 20 µM (active)
[3]
  AC50: 24.6 µM (active)
[4]
  AC50: 31.8 µM (active)
[6]
  AC50: 14.9 µM (active)
[7]
  AC50: 17 µM (active)

## COC(=O)c1ccccc1C(=O)O
[1]
  outcome: inactive
[2]
  AC50: 0.726 µM (active)
[3]
  outcome: inactive
[4]
  outcome: inactive
[5]
  outcome: inactive
[6]
  outcome: inactive
[7]
  outcome: inactive
[8]
  outcome: inactive

## COCCO
[1]
  outcome: inactive
[3]
  outcome: inactive
[4]
  outcome: inactive
[5]
  outcome: inactive
[6]
  outcome: inactive
[7]
  outcome: inactive

## CC1(C)C(C=C(Cl)Cl)C1C(=O)OCc1cccc(Oc2ccccc2)c1 (stereo unspecified)
[1]
  outcome: inactive
[2]
  outcome: inactive
[3]
  outcome: inactive
[4]
  outcome: inactive
[5]
  outcome: inactive
[6]
  AC50: 10 µM (active)
[7]
  AC50: 6.14 µM (active)
[9]
  outcome: inactive

## CCOC(=O)C(C)Oc1ccc(Oc2cnc3cc(Cl)ccc3n2)cc1 (stereo unspecified)
[1]
  outcome: inactive
[2]
  outcome: inactive
[3]
  outcome: inactive
[4]
  outcome: inactive
[5]
  outcome: inactive
[6]
  outcome: inactive
[7]
  outcome: inactive
[8]
  outcome: inactive

## COC(=O)c1cccc(C)c1S(=O)(=O)NC(=O)Nc1nc(OCC(F)(F)F)nc(N(C)C)n1
[1]
  outcome: inactive
[2]
  outcome: inactive
[3]
  outcome: inactive
[4]
  outcome: inactive
[5]
  outcome: inactive
[6]
  outcome: inactive
[7]
  outcome: inactive
[8]
  outcome: inactive

## CCC(O)=C1C(=O)CC(C(=O)O)CC1=O (stereo unspecified)
[1]
  outcome: inactive
[2]
  outcome: inactive
[3]
  outcome: inactive
[4]
  outcome: inactive
[5]
  outcome: inactive
[6]
  outcome: inactive
[7]
  outcome: inactive
[8]
  outcome: inactive

## COC(=O)CSc1cc(N=c2sc(=O)n3n2CCCC3)c(F)cc1Cl
[2]
  outcome: inactive
[3]
  outcome: inactive
[4]
  outcome: inactive
[5]
  outcome: inactive
[6]
  outcome: inactive
[7]
  outcome: inactive

## CC(C)(c1ccc(O)cc1)c1ccc(O)cc1
[1]
  outcome: inactive
[2]
  outcome: inactive
[3]
  outcome: inactive
[4]
  outcome: inactive
[5]
  outcome: inactive
[6]
  outcome: inactive
[7]
  outcome: inactive
[8]
  outcome: inactive
[9]
  outcome: inactive

## CCOC(=O)NCCOc1ccc(Oc2ccccc2)cc1
[1]
  outcome: inactive
[2]
  AC50: 4.43 µM (active)
[3]
  AC50: 30.3 µM (active)
[4]
  outcome: inactive
[5]
  outcome: inactive
[6]
  outcome: inactive
[7]
  AC50: 14.2 µM (active)
[8]
  outcome: inactive

## CCN(CC)C(=O)c1cccc(C)c1
[1]
  outcome: inactive
[2]
  outcome: inactive
[3]
  outcome: inactive
[4]
  outcome: inactive
[5]
  outcome: inactive
[6]
  outcome: inactive
[7]
  outcome: inactive
[8]
  outcome: inactive

## C#CCOC(=O)[C@@H](C)Oc1ccc(Oc2ncc(Cl)cc2F)cc1
[1]
  outcome: inactive
[2]
  outcome: inactive
[3]
  outcome: inactive
[4]
  outcome: inactive
[5]
  outcome: inactive
[6]
  outcome: inactive
[7]
  outcome: inactive

## COc1c(Cl)ccc(Cl)c1C(=O)O
[1]
  outcome: inactive
[3]
  outcome: inactive
[4]
  outcome: inactive
[5]
  outcome: inactive
[6]
  outcome: inactive
[7]
  outcome: inactive
[8]
  outcome: inactive
[9]
  outcome: inactive

## CCCOC(=O)NCCCN(C)C
[1]
  outcome: inactive
[2]
  outcome: inactive
[3]
  outcome: inactive
[4]
  outcome: inactive
[5]
  outcome: inactive
[6]
  outcome: inactive
[7]
  outcome: inactive
[9]
  outcome: inactive
